Residue numbers refer to the chain shown, from its start.

What all share (test): protein-binding microarray (PBM); PBM: ~300 nM protein, 6 mM HEPES pH 7.8, 80 mM KCl, 0.5 mM EDTA, 0.5 mM EGTA, 6% glycerol, 35 ng/ul poly-dIdC, 1% milk, 1 h, room temperature; Ap Aiptasia and Nv Nematostella (sea anemones) / Co Capsaspora / Aq Amphimedon (sponge) / Dm Drosophila / Hu human; RHD is the Rel homology domain; high values mean tight binding
Common to all, as to conditions: dsDNA, one strand shown

For one test, the target named is T1, GST-Ap-NF-kB RHD (Exaiptasia pallida (Aiptasia), UniProt A0A913YAJ5 2-422).
T1 sequence: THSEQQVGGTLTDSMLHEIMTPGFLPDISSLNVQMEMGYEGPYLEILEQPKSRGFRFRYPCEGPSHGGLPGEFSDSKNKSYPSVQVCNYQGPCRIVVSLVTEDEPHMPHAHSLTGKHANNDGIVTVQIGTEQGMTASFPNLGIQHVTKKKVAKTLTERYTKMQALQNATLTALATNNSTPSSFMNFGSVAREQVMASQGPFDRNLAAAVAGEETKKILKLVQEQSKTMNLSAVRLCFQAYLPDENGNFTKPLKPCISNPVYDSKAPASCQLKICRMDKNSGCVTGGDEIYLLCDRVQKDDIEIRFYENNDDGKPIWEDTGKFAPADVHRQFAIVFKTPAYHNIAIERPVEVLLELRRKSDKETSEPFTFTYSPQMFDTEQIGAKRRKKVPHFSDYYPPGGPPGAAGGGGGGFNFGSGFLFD

Test [1] addresses T2, GST-Nv-NF-kB (Cys allele) (Nematostella vectensis, UniProt E5G601 2-411).
T2 sequence: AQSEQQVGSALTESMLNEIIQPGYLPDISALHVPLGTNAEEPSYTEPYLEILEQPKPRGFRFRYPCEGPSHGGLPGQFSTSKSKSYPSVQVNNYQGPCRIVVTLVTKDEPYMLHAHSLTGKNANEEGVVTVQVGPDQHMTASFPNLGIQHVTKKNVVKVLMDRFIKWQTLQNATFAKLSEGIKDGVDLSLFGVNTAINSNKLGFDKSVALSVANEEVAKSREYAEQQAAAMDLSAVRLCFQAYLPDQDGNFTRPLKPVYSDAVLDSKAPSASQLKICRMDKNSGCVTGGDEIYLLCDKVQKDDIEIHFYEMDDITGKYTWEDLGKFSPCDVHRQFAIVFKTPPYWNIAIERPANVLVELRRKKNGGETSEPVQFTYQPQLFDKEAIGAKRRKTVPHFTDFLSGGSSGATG

The target of test [2] is T3, GST-Nv-NF-kB (Ser allele) (Nematostella vectensis, UniProt A7UNT2 2-411).
T3 sequence: T2 sequence with Q21R, C66S, S207N, E215Q, V217A, E225K, A268E, D399E

Another test addresses T4, GST-Co-NF-kB (Capsaspora owczarzaki, UniProt F1ARL5 200-546).
T4 sequence: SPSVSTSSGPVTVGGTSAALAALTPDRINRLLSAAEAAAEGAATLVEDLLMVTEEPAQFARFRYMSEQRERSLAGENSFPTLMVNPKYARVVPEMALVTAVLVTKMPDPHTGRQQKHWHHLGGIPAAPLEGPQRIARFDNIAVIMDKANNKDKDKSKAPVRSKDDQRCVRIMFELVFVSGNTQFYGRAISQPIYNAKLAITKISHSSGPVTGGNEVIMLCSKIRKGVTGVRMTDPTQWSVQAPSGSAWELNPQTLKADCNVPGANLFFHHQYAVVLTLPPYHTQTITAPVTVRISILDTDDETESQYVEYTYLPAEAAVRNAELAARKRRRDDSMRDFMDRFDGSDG

For the next test, the target named is T5, GST-Aq-NF-kB (Amphimedon queenslandica, UniProt A9Y5G7 2-389).
T5 sequence: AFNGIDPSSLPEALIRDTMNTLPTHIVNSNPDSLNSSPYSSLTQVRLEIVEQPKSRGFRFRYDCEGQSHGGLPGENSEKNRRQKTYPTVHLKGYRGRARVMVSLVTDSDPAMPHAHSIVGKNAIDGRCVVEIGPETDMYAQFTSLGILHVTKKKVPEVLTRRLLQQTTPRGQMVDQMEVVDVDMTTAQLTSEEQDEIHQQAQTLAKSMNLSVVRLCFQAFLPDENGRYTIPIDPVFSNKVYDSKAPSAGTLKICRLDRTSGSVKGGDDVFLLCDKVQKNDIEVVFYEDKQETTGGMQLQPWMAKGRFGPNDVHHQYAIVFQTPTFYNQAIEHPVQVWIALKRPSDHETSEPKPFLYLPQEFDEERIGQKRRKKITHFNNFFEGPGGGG

A further test concerns the target GST-Hu-p50 (Homo sapiens, UniProt P19838 7-356).
Another test addresses T6, GST-Dm-Relish (Drosophila melanogaster, UniProt Q94527 99-473).
T6 sequence: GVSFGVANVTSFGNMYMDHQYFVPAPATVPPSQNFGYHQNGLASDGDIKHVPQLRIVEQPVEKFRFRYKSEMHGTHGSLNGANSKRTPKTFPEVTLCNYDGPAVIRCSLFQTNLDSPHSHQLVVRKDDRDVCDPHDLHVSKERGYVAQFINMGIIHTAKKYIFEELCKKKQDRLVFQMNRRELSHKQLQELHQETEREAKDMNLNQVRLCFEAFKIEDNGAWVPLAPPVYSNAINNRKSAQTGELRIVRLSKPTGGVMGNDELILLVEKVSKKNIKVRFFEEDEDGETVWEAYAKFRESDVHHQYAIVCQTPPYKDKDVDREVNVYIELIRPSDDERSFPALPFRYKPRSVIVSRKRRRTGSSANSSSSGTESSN

Sequence of GST-Hu-p50 (P19838 7-356): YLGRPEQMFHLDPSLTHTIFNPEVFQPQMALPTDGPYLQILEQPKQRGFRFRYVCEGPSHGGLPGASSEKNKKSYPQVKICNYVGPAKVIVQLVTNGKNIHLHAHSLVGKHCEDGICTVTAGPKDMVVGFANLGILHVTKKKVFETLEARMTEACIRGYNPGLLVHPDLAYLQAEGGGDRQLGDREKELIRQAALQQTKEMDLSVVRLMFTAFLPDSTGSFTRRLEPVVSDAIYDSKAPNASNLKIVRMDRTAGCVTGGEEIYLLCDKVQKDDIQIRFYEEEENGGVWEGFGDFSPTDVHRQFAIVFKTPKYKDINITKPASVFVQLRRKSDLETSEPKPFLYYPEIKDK

For the sequence “CCGATTAACATCAACTTTTTCCCTGATGTTAATCGGGTCTTGATTCGCTTGACGCTGCTG”, the binding signal is 2.88 z-score in the test with GST-Ap-NF-kB RHD; 4.79 z-score in test [1]; 6.57 z-score in test [2]; 5.52 z-score with GST-Co-NF-kB; 3.16 z-score with GST-Aq-NF-kB; 2.68 z-score with GST-Hu-p50.
As to “CCGATTAACATCAAAGGGGCTACTGATGTTAATCGGGTCTTGATTCGCTTGACGCTGCTG”, the binding signal with GST-Ap-NF-kB RHD amounted to 2.79 z-score; in test [1], 3.08 z-score; in test [2], 2.12 z-score; with GST-Aq-NF-kB, 3.2 z-score; with GST-Hu-p50, 3.13 z-score.
As for “CCGATTAACATCAGATGGGAAAATGATGTTAATCGGGTCTTGATTCGCTTGACGCTGCTG”, the binding signal is 2.47 z-score with GST-Ap-NF-kB RHD; 4.24 z-score in test [1]; 5.39 z-score in test [2]; 2.47 z-score with GST-Co-NF-kB; 2.28 z-score with GST-Aq-NF-kB; 2.37 z-score in the test with GST-Hu-p50.
With “CCGATTAACATCAGGGAATTGGATGATGTTAATCGGGTCTTGATTCGCTTGACGCTGCTG”, the binding signal turned out to be 2.15 z-score with GST-Ap-NF-kB RHD; 3.52 z-score in test [1]; 3.84 z-score in test [2]; 1.88 z-score with GST-Co-NF-kB; 2.8 z-score in the test with GST-Aq-NF-kB; 1.84 z-score in the test with GST-Hu-p50.
With “CCGATTAACATCAACGTGGGAAATGATGTTAATCGGGTCTTGATTCGCTTGACGCTGCTG”, the binding signal with GST-Ap-NF-kB RHD worked out at 1.56 z-score; in test [1] it was 2.36 z-score; in test [2], 1.77 z-score; with GST-Co-NF-kB, 2.91 z-score; with GST-Aq-NF-kB, 1.71 z-score; with GST-Hu-p50, 1.29 z-score.
On to “CCGATTAACATCAAAATTTCCAGTGATGTTAATCGGGTCTTGATTCGCTTGACGCTGCTG”, for which the binding signal in the test with GST-Aq-NF-kB is 1.04 z-score; in the test with GST-Hu-p50, 1.16 z-score.
“CCGATTAACATCAAGAATCCCCCTGATGTTAATCGGGTCTTGATTCGCTTGACGCTGCTG”: the binding signal worked out at 9.83 z-score in the test with GST-Ap-NF-kB RHD; 9.82 z-score in test [1]; 10.5 z-score in test [2]; 6.36 z-score in the test with GST-Co-NF-kB; 9.1 z-score with GST-Dm-Relish; 7.61 z-score in the test with GST-Aq-NF-kB. For the same sequence, in the test with GST-Hu-p50, the binding signal turned out to be 7.83 z-score.
On to “CCGATTAACATCAACTTGGGAAATGATGTTAATCGGGTCTTGATTCGCTTGACGCTGCTG”, for which the binding signal was 1.31 z-score with GST-Ap-NF-kB RHD; 2.47 z-score in test [1]; 2.1 z-score in test [2]; 2.33 z-score with GST-Co-NF-kB; 1.15 z-score with GST-Aq-NF-kB; 1.54 z-score in the test with GST-Hu-p50.
On to “CCGATTAACATCAGATATTACCCTGATGTTAATCGGGTCTTGATTCGCTTGACGCTGCTG”, for which the binding signal with GST-Ap-NF-kB RHD is 2.58 z-score; in test [1], 3.48 z-score; in test [2] it was 3.01 z-score; with GST-Co-NF-kB it was 2.75 z-score; with GST-Aq-NF-kB it was 4.82 z-score; in the test with GST-Hu-p50, 2.16 z-score.
Take “CCGATTAACATCAATGTGGGAAATGATGTTAATCGGGTCTTGATTCGCTTGACGCTGCTG”: the binding signal with GST-Ap-NF-kB RHD came to 1.32 z-score; in test [1], 2.75 z-score; in test [2] it was 2.53 z-score; with GST-Co-NF-kB it was 2.85 z-score; with GST-Aq-NF-kB, 1.55 z-score; with GST-Hu-p50 it was 1.92 z-score.
As to “CCGATTAACATCAGGGAAAGCTATGATGTTAATCGGGTCTTGATTCGCTTGACGCTGCTG”, the binding signal with GST-Ap-NF-kB RHD stood at 2.11 z-score; in test [1], 3.99 z-score; in test [2] it was 3.57 z-score; in the test with GST-Co-NF-kB, 2.65 z-score; in the test with GST-Aq-NF-kB, 3.54 z-score; in the test with GST-Hu-p50, 2.53 z-score.
“CCGATTAACATCAGACATTTCCCTGATGTTAATCGGGTCTTGATTCGCTTGACGCTGCTG”: the binding signal with GST-Ap-NF-kB RHD is 2.94 z-score; in test [1], 4.75 z-score; in test [2], 4.39 z-score; with GST-Co-NF-kB it was 3.17 z-score; in the test with GST-Aq-NF-kB, 5.41 z-score; in the test with GST-Hu-p50, 3.59 z-score.
Take “CCGATTAACATCACAATTTCCCCTGATGTTAATCGGGTCTTGATTCGCTTGACGCTGCTG”: the binding signal with GST-Ap-NF-kB RHD amounted to 8.29 z-score; in test [1] it was 9.4 z-score; in test [2], 12 z-score; with GST-Co-NF-kB, 8.61 z-score; in the test with GST-Dm-Relish, 5.96 z-score; in the test with GST-Aq-NF-kB it was 6.69 z-score. For the same sequence, in the test with GST-Hu-p50, the binding signal is 6.74 z-score.

These data come from PMC5700166.
